What all share (test): DAPPL (digital affinity profiling via proximity ligation, sequencing); 10 mM Tris-HCl pH 7.5, 50 mM NaCl, 1 mM DTT, 4% glycerol, room temperature, 30 min; GST-TFs on glutathione beads, 16-mer random dsDNA library, 0.1% formaldehyde crosslink after washing; high values mean tight binding
One test deals with T1, ELK1 (Homo sapiens, UniProt P19419 1-428).
T1 sequence: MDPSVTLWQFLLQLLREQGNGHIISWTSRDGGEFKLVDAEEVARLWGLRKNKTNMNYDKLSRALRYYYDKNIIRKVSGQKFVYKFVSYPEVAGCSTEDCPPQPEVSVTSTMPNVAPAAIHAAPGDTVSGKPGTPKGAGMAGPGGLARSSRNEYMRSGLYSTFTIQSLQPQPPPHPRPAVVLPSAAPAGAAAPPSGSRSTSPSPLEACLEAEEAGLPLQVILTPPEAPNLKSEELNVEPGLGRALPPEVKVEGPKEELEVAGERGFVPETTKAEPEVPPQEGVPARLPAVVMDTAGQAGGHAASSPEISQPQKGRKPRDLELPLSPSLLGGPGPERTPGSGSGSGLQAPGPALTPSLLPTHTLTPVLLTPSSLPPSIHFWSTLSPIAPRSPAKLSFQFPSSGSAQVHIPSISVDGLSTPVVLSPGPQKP
The note with it: protein: recombinant; tags: N-terminal GST; dsDNA, one strand shown. An outline of the steps: (§1)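 Human transcription factors were made in yeast as GST fusions, captured on glutathione beads and barcoded with DNA. With a tag-only sample included, the pool was incubated with 200 nmole of a random double-stranded 16-mer DNA library in Tris/NaCl/DTT/glycerol buffer at room temperature for 30 min, then crosslinked with 0.1% formaldehyde after washing, ligated by proximity, amplified and sequenced. For binding signal, each hexamer's read frequency for a factor is divided by its frequency for the tag-only sample.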

In the next test the target is T2, GABPA (Homo sapiens, UniProt Q06546 1-454).
T2 sequence: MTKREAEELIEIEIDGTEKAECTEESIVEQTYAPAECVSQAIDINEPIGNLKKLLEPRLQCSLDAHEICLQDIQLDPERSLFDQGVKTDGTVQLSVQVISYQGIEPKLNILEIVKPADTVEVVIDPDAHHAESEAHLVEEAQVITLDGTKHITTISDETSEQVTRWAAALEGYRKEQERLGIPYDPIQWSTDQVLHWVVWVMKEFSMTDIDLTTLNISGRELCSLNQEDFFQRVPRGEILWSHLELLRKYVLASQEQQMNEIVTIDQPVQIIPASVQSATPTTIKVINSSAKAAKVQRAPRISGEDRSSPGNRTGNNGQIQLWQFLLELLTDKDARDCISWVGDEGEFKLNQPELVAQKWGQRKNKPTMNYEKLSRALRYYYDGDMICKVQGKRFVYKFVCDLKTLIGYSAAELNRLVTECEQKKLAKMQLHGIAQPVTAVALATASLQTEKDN
The following applies: protein: recombinant; tags: N-terminal GST; dsDNA, one strand shown. An outline of the steps:
as §1

The target of the next test is ELF1 (Homo sapiens, UniProt P32519 1-619). The following applies: protein: recombinant; tags: N-terminal GST; dsDNA, one strand shown. In short, it runs like this:
as §1

Another test addresses T3, EHF (Homo sapiens, UniProt Q9NZC4 1-300).
T3 sequence: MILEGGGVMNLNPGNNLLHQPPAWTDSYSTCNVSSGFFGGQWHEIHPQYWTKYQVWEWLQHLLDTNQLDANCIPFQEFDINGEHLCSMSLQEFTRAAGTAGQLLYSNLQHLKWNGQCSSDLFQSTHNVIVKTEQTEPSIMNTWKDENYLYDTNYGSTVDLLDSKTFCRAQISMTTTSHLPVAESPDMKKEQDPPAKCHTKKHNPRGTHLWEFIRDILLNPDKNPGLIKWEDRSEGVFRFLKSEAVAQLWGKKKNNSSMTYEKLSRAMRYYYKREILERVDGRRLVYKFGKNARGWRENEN
The following applies: protein: recombinant; tags: N-terminal GST; dsDNA, one strand shown. In short, it runs like this:
as §1

The target in another test is SPI1 (Homo sapiens, UniProt P17947 1-270). The following applies: protein: recombinant; tags: N-terminal GST; dsDNA, one strand shown. In short, it runs like this: as §1
The target of the next test is SPIB (Homo sapiens, UniProt Q01892 1-262). The following applies: protein: recombinant; tags: N-terminal GST; dsDNA, one strand shown. In short, it runs like this:
as §1

A further test has as its target T4, ELK3 (Homo sapiens, UniProt P41970 1-407).
T4 sequence: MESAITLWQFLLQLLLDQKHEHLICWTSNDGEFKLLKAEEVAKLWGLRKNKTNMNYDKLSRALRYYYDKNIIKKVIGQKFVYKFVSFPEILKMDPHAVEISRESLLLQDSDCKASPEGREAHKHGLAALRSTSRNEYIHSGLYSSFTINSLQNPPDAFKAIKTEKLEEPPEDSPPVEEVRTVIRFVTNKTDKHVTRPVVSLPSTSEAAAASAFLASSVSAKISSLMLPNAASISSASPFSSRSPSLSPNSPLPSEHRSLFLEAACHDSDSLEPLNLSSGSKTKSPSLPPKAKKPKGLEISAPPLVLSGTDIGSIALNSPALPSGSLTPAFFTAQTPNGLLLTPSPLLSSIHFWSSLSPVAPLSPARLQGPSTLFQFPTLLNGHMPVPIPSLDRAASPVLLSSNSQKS
The note with it: protein: recombinant; tags: N-terminal GST; dsDNA, one strand shown. In short, it runs like this:
as §1

For another test, the target named is HSF1 (Homo sapiens, UniProt Q00613 1-529). The following applies: protein: recombinant; tags: N-terminal GST; chain copies: 3; dsDNA, one strand shown. In short, it runs like this: as §1
Sequence of HSF1 (Q00613 whole entry): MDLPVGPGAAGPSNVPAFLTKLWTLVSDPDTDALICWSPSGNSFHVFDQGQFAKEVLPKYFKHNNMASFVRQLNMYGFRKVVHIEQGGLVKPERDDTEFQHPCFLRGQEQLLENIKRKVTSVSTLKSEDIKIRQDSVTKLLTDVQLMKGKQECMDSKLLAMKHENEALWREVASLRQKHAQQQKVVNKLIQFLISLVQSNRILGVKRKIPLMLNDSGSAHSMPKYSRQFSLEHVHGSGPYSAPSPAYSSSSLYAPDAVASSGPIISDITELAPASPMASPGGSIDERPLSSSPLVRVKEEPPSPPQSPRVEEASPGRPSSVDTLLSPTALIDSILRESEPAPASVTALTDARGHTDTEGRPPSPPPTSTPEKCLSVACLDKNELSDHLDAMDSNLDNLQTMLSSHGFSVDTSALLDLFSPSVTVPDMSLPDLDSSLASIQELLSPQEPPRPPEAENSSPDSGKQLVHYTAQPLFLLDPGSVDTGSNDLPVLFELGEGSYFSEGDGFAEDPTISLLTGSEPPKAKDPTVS
Another test has as its target T5, SPIC (Homo sapiens, UniProt Q8N5J4 1-248).
T5 sequence: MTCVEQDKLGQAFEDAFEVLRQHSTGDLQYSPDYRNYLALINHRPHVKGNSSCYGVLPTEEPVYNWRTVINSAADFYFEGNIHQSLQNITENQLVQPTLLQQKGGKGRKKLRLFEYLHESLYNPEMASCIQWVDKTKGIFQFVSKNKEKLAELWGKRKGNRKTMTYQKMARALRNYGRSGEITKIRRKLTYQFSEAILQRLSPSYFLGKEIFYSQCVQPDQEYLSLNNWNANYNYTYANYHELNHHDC
The note with it: protein: recombinant; tags: N-terminal GST; dsDNA, one strand shown. In short, it runs like this:
as §1

The target of another test is ELF4 (Homo sapiens, UniProt Q99607 1-663). The following applies: protein: recombinant; tags: N-terminal GST; dsDNA, one strand shown. In short, it runs like this:
as §1

The target of a further test is T6, ELK4 (Homo sapiens, UniProt P28324-2 1-405).
T6 sequence: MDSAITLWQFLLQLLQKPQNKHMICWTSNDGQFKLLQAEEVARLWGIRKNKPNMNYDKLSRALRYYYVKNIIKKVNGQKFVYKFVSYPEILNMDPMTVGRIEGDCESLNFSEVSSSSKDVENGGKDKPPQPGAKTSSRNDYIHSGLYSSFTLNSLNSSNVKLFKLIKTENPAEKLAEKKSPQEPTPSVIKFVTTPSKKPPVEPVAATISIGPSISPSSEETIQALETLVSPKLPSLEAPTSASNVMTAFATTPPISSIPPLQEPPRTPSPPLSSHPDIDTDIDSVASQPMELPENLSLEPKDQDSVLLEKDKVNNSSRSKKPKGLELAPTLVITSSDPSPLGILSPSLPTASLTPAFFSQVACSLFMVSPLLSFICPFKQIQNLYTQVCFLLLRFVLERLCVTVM
The note with it: protein: recombinant; tags: N-terminal GST; dsDNA, one strand shown. In short, it runs like this: as §1

The target of another test is T7, ETV2 (Homo sapiens, UniProt O00321 1-342).
T7 sequence: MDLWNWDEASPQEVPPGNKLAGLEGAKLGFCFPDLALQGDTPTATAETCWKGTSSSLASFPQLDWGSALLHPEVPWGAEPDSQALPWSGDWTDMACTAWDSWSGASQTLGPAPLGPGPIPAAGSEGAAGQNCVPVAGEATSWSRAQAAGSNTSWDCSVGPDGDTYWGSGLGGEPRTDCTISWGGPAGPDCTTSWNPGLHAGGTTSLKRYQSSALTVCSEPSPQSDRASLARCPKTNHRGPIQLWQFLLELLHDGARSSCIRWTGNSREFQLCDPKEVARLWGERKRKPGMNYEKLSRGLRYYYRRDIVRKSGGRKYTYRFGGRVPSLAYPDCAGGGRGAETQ
The following applies: protein: recombinant; tags: N-terminal GST; dsDNA, one strand shown. An outline of the steps:
as §1

The next test has as its target CRX (Homo sapiens, UniProt O43186 1-299). The following applies: protein: recombinant; tags: N-terminal GST; dsDNA, one strand shown. In short, it runs like this: as §1
Another test addresses ETV1 (Homo sapiens, UniProt P50549 1-477). The following applies: protein: recombinant; tags: N-terminal GST; dsDNA, one strand shown. In short, it runs like this: as §1
The target of another test is T8, ETV3L (Homo sapiens, UniProt Q6ZN32 1-361).
T8 sequence: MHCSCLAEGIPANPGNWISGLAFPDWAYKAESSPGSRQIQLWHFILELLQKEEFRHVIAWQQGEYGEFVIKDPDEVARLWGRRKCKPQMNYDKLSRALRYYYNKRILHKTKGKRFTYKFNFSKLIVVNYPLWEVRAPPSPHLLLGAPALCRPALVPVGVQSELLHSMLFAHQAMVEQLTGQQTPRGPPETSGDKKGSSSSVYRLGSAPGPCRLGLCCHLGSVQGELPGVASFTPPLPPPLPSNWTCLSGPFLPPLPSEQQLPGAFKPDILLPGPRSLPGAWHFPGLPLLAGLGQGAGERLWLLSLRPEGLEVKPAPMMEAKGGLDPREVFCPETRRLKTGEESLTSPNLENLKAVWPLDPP
The following applies: protein: recombinant; tags: N-terminal GST; dsDNA, one strand shown. In short, it runs like this: as §1

The target of a further test is T9, ETS2 (Homo sapiens, UniProt P15036 1-469).
T9 sequence: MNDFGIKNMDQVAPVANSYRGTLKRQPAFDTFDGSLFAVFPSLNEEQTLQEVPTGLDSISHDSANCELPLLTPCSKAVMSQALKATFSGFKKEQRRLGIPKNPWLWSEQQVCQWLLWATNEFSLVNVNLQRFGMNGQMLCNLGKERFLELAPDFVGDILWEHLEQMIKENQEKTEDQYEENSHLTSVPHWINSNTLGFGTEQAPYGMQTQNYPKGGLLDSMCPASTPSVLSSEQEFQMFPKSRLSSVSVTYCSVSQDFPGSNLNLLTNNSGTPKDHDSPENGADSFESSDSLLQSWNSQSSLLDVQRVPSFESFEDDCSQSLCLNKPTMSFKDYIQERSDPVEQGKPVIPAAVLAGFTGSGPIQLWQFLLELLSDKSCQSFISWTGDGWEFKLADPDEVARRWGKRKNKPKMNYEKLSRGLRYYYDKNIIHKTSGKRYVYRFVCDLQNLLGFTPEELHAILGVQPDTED
The note with it: protein: recombinant; tags: N-terminal GST; dsDNA, one strand shown. An outline of the steps: as §1

For another test, the target named is T10, ETV7 (Homo sapiens, UniProt Q9Y603 1-341).
T10 sequence: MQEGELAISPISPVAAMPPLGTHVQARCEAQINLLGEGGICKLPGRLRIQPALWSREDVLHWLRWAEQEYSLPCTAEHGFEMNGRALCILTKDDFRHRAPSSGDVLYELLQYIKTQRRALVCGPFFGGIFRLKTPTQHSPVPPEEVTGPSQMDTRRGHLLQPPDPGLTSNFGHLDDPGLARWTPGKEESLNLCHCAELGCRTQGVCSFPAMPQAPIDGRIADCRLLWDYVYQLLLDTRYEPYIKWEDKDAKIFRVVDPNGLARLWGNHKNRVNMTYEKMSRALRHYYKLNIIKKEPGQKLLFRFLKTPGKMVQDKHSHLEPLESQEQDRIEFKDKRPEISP
The following applies: protein: recombinant; tags: N-terminal GST; dsDNA, one strand shown. In short, it runs like this: as §1

In a further test the target is T11, ELF5 (Homo sapiens, UniProt Q9UKW6-2 1-255).
T11 sequence: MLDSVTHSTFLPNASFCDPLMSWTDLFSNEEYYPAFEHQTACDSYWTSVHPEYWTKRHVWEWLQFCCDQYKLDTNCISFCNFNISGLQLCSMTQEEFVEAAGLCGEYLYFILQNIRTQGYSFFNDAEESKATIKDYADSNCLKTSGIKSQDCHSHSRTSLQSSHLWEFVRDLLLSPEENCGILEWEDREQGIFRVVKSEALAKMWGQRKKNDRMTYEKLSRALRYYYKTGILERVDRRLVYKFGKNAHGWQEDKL
The following applies: protein: recombinant; tags: N-terminal GST; dsDNA, one strand shown. An outline of the steps:
as §1

The target of the next test is T12, ETV3 (Homo sapiens, UniProt P41162-2 1-143).
T12 sequence: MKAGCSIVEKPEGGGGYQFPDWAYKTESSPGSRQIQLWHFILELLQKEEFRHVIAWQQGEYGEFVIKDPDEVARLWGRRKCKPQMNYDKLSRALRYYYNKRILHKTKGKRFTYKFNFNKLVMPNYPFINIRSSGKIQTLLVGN
The note with it: protein: recombinant; tags: N-terminal GST; dsDNA, one strand shown. An outline of the steps: as §1

Sequence of ELF1 (P32519 whole entry): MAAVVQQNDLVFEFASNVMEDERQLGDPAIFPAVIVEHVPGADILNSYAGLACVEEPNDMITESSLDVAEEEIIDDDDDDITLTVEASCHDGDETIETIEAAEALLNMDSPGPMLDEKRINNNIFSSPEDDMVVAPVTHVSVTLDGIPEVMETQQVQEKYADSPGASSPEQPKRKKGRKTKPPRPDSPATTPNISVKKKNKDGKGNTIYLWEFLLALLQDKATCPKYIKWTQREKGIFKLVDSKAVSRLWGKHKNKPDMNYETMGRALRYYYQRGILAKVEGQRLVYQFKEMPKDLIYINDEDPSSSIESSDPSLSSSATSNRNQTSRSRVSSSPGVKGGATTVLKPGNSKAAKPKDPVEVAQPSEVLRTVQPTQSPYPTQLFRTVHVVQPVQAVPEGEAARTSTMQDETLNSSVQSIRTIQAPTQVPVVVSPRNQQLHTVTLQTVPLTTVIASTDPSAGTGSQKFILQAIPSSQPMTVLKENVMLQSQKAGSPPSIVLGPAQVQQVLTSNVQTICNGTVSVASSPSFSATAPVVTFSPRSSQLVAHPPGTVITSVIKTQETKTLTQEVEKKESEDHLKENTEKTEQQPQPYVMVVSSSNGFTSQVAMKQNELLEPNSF
Sequence of SPIB (Q01892 whole entry): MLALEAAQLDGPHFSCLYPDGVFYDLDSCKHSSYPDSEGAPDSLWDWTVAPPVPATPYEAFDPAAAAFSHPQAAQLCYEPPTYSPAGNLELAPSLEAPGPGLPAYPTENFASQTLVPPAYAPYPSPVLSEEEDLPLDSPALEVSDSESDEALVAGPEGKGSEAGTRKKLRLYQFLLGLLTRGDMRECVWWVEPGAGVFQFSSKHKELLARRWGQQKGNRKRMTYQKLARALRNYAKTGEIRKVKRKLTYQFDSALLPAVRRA
Sequence of CRX (O43186 whole entry): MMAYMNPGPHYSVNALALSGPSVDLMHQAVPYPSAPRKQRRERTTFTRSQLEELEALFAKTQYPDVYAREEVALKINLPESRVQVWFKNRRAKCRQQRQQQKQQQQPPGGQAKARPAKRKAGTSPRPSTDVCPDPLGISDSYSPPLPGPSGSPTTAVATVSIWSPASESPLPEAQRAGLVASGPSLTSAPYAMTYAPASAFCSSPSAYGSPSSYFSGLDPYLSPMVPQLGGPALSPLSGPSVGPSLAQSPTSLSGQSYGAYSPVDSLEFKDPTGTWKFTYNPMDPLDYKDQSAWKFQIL
Sequence of ELF4 (Q99607 whole entry): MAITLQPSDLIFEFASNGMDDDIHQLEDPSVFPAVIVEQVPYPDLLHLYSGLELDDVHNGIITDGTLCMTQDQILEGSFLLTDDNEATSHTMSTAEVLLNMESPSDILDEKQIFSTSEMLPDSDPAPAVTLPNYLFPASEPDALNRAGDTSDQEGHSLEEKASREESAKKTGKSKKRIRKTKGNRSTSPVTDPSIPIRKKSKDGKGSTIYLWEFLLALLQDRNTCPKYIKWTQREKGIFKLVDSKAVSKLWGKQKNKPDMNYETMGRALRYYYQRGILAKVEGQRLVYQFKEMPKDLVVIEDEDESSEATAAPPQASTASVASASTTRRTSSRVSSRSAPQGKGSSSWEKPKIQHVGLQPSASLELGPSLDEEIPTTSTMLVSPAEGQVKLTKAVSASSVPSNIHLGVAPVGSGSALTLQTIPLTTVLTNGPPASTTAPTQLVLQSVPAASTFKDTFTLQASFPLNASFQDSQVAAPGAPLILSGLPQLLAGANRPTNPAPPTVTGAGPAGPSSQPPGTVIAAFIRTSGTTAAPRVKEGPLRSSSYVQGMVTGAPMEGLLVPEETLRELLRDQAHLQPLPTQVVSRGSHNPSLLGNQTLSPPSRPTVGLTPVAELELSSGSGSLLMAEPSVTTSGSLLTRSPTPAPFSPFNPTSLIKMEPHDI
Sequence of ETV1 (P50549 whole entry): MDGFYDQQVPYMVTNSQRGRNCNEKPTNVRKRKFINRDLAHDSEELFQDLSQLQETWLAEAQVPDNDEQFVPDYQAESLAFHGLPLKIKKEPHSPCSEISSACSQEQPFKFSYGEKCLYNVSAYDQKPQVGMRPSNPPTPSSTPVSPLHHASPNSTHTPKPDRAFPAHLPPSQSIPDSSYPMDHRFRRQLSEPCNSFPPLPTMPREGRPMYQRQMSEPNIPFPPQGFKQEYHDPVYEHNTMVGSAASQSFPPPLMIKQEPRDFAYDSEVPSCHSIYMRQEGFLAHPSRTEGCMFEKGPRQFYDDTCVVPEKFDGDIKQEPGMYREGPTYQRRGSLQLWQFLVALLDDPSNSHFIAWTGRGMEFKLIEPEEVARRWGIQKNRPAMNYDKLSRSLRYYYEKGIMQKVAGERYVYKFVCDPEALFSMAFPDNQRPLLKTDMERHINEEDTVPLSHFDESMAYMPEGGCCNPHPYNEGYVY

TGATAA: the binding signal was 1.04 fold enrichment (6-mer frequency, TF over GST control) in the test with ELK1; 1.03 fold enrichment (6-mer frequency, TF over GST control) with GABPA; 1 fold enrichment (6-mer frequency, TF over GST control) with ELF1; 1.07 fold enrichment (6-mer frequency, TF over GST control) with EHF; 1.05 fold enrichment (6-mer frequency, TF over GST control) with SPI1; 1.05 fold enrichment (6-mer frequency, TF over GST control) with SPIB. The binding signal with ELK3 is 1.09 fold enrichment (6-mer frequency, TF over GST control); with HSF1, 1.2 fold enrichment (6-mer frequency, TF over GST control); with SPIC, 1.04 fold enrichment (6-mer frequency, TF over GST control); in the test with ELF4, 1.07 fold enrichment (6-mer frequency, TF over GST control); with ELK4, 1.06 fold enrichment (6-mer frequency, TF over GST control); in the test with ETV2 it was 1.02 fold enrichment (6-mer frequency, TF over GST control). Also, the binding signal in the test with CRX is 1.52 fold enrichment (6-mer frequency, TF over GST control); in the test with ETV1 it was 1.07 fold enrichment (6-mer frequency, TF over GST control); with ETV3L, 1.06 fold enrichment (6-mer frequency, TF over GST control); in the test with ETS2 it was 1.01 fold enrichment (6-mer frequency, TF over GST control); with ETV7, 1.08 fold enrichment (6-mer frequency, TF over GST control); in the test with ELF5, 1.02 fold enrichment (6-mer frequency, TF over GST control). In the test with ETV3, the binding signal was 1.05 fold enrichment (6-mer frequency, TF over GST control).

Source of the values: publication PMC7862700, “An all-to-all approach to the identification of sequence-specific readers for epigenetic DNA modifications on cytosine”.
